Data taken from the OligoGym collection.

What was measured:
Test in all cases: pooled miR-30 sensor sort-seq; sequence = guide strand
Conditions in all cases: shRNA
AACS = biological target: AACS
AADACL3 = biological target: AADACL3
AADACL2 = biological target: AADACL2
AATK = biological target: AATK
ABHD8 = biological target: ABHD8
ACTL6A = biological target: ACTL6A
ADAD1 = biological target: ADAD1
ADAM19 = biological target: ADAM19
ADRB1 = biological target: ADRB1
AHCY = biological target: AHCY
AKR1C4 = biological target: AKR1C4
ALOX12B = biological target: ALOX12B
ALG3 = biological target: ALG3
ALG10B = biological target: ALG10B
ALDH9A1 = biological target: ALDH9A1
Note: reference of the scale not given here.

## TGATTCTGCAGTAGTCGCCATG
AACS
  sensor-assay potency score (higher = more potent): -0.951

## TAGCAGATGAAACTCCAGGTGA
AADACL3
  sensor-assay potency score (higher = more potent): -0.205

## TTGGAATCTTTGAAAGGTCTAT
AACS
  sensor-assay potency score (higher = more potent): 0.0735

## TATGCTTAGGTAACTTGCGGTA
AADACL3
  sensor-assay potency score (higher = more potent): -0.306

## TTACAGTGCACACGGGTGCGGC
AACS
  sensor-assay potency score (higher = more potent): -0.808

## TTGGCAAGTACAATCGTACTGG
AADACL2
  sensor-assay potency score (higher = more potent): 0.407

## TATGTCATCTTCTGCAATCAGG
AADACL3
  sensor-assay potency score (higher = more potent): -1.03

## TTTTCTGCATAGTTGAGCCGAC
AACS
  sensor-assay potency score (higher = more potent): -0.296

## TTGTAACATACATAAGTCCATC
AADACL2
  sensor-assay potency score (higher = more potent): -1.14

## TTACTTCCAAGTAAGCAGCTTC
AADACL3
  sensor-assay potency score (higher = more potent): 0.308

## TCTGTCATTCTCTTTGTGCCGC
AACS
  sensor-assay potency score (higher = more potent): 0.211

## TAACATACATAAGTCCATCATC
AADACL2
  sensor-assay potency score (higher = more potent): -1.34

## TTTTGTAAGAATTTTTTCCAAA
AADACL2
  sensor-assay potency score (higher = more potent): -1.07

## TTTTATTTCAGCATCATTCTGC
AADACL2
  sensor-assay potency score (higher = more potent): 0.839

## TTGTTGACAAACCACTGCGGCT
AADACL3
  sensor-assay potency score (higher = more potent): -1.56

## TTGATTCTGCAGTAGTCGCCAT
AACS
  sensor-assay potency score (higher = more potent): 0.104

## TTTTCTTGTACAACAGTGAATT
AADACL3
  sensor-assay potency score (higher = more potent): -1.64

## TTTGACGGCAACTTCCACTTTC
AACS
  sensor-assay potency score (higher = more potent): -0.286

## TTATGCTTAGGTAACTTGCGGT
AADACL3
  sensor-assay potency score (higher = more potent): 0.0464

## TAGGCCTTTAACCACCTGCTGC
AACS
  sensor-assay potency score (higher = more potent): -1.19

## TATCTCTTATCCTAAGACCTAG
AADACL2
  sensor-assay potency score (higher = more potent): -0.412

## TAACTGAGAATCATTGGCCAAC
AADACL2
  sensor-assay potency score (higher = more potent): -1.39

## TTGCCTTCTGATCTCAGCGGAA
AATK
  sensor-assay potency score (higher = more potent): -0.981

## TTCACCGTCAGGTCAGCCGTGA
AATK
  sensor-assay potency score (higher = more potent): -0.0686

## TTGAGGGTGCCGTCACTCCGGC
AACS
  sensor-assay potency score (higher = more potent): -1.01

## TTTCATGATGACCTCTTGCCAG
AADACL3
  sensor-assay potency score (higher = more potent): -1.07

## TTCATGATGACCTCTTGCCAGG
AADACL3
  sensor-assay potency score (higher = more potent): -1.37

## ATCCGTGACCACAACATCGGGA
AADACL3
  sensor-assay potency score (higher = more potent): 0.0942

## TTTTTGGCAAGTACAATCGTAC
AADACL2
  sensor-assay potency score (higher = more potent): -0.474

## TAAATGTACAAGTTTTAGCGAT
AADACL2
  sensor-assay potency score (higher = more potent): -0.754

## ATAGTCACCAATCTTCACCGTC
AATK
  sensor-assay potency score (higher = more potent): 0.047

## TAGCACAGGAGGATGTCACTGC
AACS
  sensor-assay potency score (higher = more potent): 0.828

## TTCAGCATCATTCTGCACCTGT
AADACL2
  sensor-assay potency score (higher = more potent): 0.443

## TACAACAACAGCATCAAGCGTG
AADACL2
  sensor-assay potency score (higher = more potent): -0.148

## TAGATCAGGATCTGAGCCCGGA
AADACL3
  sensor-assay potency score (higher = more potent): 0.297

## TAAACAGATGTCTTGACTCCAG
AADACL2
  sensor-assay potency score (higher = more potent): -0.578

## TTTCGATGTGTCCACAACCTCA
AACS
  sensor-assay potency score (higher = more potent): -1.33

## TACAGATCCAGGGTCTCGGGGT
AACS
  sensor-assay potency score (higher = more potent): -0.361

## TACAACAGTGAATTGTCCCGGA
AADACL3
  sensor-assay potency score (higher = more potent): 0.727

## TTGCGGTACACGGTGATCCGGC
ABHD8
  sensor-assay potency score (higher = more potent): -0.925

## TCACCTTGTGCACTAGGTCTGG
ABHD8
  sensor-assay potency score (higher = more potent): -0.472

## TTGAAGGACATAGCCATCGTGG
ACTL6A
  sensor-assay potency score (higher = more potent): -0.822

## TAGTAATAAAGTCTCCAGCAAG
ACTL6A
  sensor-assay potency score (higher = more potent): -1.21

## TTGCTGTAACAACAGCATGAGT
ADAD1
  sensor-assay potency score (higher = more potent): -1.53

## TTTCCGTGAACAATCTCCCAAA
ADAM19
  sensor-assay potency score (higher = more potent): -0.808

## TTTTCCGTGAACAATCTCCCAA
ADAM19
  sensor-assay potency score (higher = more potent): -0.446

## TCGCTGTCCGCCGCCGCCCCGC
ADRB1
  sensor-assay potency score (higher = more potent): -1.6

## TCCACTGAGGTCCACAGCTCGC
ADRB1
  sensor-assay potency score (higher = more potent): -1.74

## TTCAGCCACTGCCTCATCCAGC
AHCY
  sensor-assay potency score (higher = more potent): -0.886

## TTGTCAAACTTGCTCTTGGTGA
AHCY
  sensor-assay potency score (higher = more potent): -0.625

## TTGGTGACCTCTACAGCTCTGT
AKR1C4
  sensor-assay potency score (higher = more potent): 0.122

## TAGAAGTCCTGCTTGGCTCTGA
ALOX12B
  sensor-assay potency score (higher = more potent): 0.53

## TAGCCATTCCACTCAGGCCGGT
ALOX12B
  sensor-assay potency score (higher = more potent): -1.01

## TTGATGACGCCTTCTACCTCGG
ALG3
  sensor-assay potency score (higher = more potent): -0.378

## TATAGTCATAGGTACCATTGAT
ALG3
  sensor-assay potency score (higher = more potent): -0.777

## TGTAGAACTCCGCATAGCGTAC
ALOX12B
  sensor-assay potency score (higher = more potent): -1.11

## ATAATAGGTGATGATCTCCGTC
ALOX12B
  sensor-assay potency score (higher = more potent): -0.228

## TAAAGTGTTGGAAATACTGCTA
ALG10B
  sensor-assay potency score (higher = more potent): -0.0567

## TAAAGATGTACACGAAACCAGC
ALG3
  sensor-assay potency score (higher = more potent): -1.12

## TCGCCAGTGGTAGAAGTCCTGC
ALOX12B
  sensor-assay potency score (higher = more potent): -1.5

## TTGATCTGGACGGTGTATCGGG
ALOX12B
  sensor-assay potency score (higher = more potent): -0.0019

## TTTTGTGCAATGACATTCCCTG
ALG10B
  sensor-assay potency score (higher = more potent): 0.314

## TAGAACTGGTAGTGGAGGGAGC
ALG3
  sensor-assay potency score (higher = more potent): -0.534

## AAGAGCAGCACATTCATCTTCA
ALG3
  sensor-assay potency score (higher = more potent): 0.161

## TTGGCTAGCAGCCAGTCCCACT
ALOX12B
  sensor-assay potency score (higher = more potent): -1.48

## TTTCTGAGGAACTATAACAATG
ALG10B
  sensor-assay potency score (higher = more potent): -1.85

## TCACATACTTCTCCAGTGCATT
ALOX12B
  sensor-assay potency score (higher = more potent): -1.5

## TCATTGAGGAGAACGGCCCGGC
ALOX12B
  sensor-assay potency score (higher = more potent): 0.146

## TAGGTACCATTGATGACGCCTT
ALG3
  sensor-assay potency score (higher = more potent): -0.738

## ATGTACACGAAACCAGCTGGGT
ALG3
  sensor-assay potency score (higher = more potent): -1.42

## TATTTCAGAATTGCATATCTTT
ALG10B
  sensor-assay potency score (higher = more potent): -0.42

## ATAGTCATAGGTACCATTGATG
ALG3
  sensor-assay potency score (higher = more potent): -0.727

## TCTGATCTCCTCTTTTCTGTGC
ALOX12B
  sensor-assay potency score (higher = more potent): 0.286

## TTCATGACTACTCCGATCGCCA
ALG10B
  sensor-assay potency score (higher = more potent): -0.64

## TTGCCAGGGAAAATTTTCCTAA
ALOX12B
  sensor-assay potency score (higher = more potent): -0.741

## TGATCTGGACGGTGTATCGGGT
ALOX12B
  sensor-assay potency score (higher = more potent): -0.615

## TTTGCAGTCCAACAGGCCGCGG
ALOX12B
  sensor-assay potency score (higher = more potent): -1.33

## TATGTGTTCCAGGAGAGCTCGA
ALG3
  sensor-assay potency score (higher = more potent): -0.768

## ACTATAACAATGAACAAGCATA
ALG10B
  sensor-assay potency score (higher = more potent): -1.35

## AATGCTGTTGATCTGGACGGTG
ALOX12B
  sensor-assay potency score (higher = more potent): -0.387

## TTGCATAGCAACTCAGTTCACA
ALG10B
  sensor-assay potency score (higher = more potent): -0.443

## TGGGTCATTGAAGAGCCGCAGC
ALG3
  sensor-assay potency score (higher = more potent): -1.28

## TAAAAAAATGTCAATGAGCTGA
ALDH9A1
  sensor-assay potency score (higher = more potent): -0.73

## TGAGGGTAGACTCAGGTCCTGA
ALG3
  sensor-assay potency score (higher = more potent): -1.65
